# High-throughput results (PubChem BioAssay)
# Hits are enriched below; roughly 5.5% of the tested compounds scored in any of these assays.
# Coupling enz: inhibits coupling enzyme system, counter-screen for aldolase hits. hit rate 0.67% among 290,000. activity change, negative = inhibition, % at 58.2 µM, hits read low. AID 2472. coupling enzyme system counterscreen, AmpLite Red fluorescence; in the data active = activity change below about -30%
#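 Fluorescence at 525 nm excitation and 598 nm emission measured inhibition of the coupled detection system without aldolase. Compounds (at 57.5 uM final) were preincubated 10 min at room temperature with coupling enzyme reagent before a 20 min substrate/AmpLite Red step.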
# Giardia killer: kills Giardia lamblia; hit rate 0.15% among 340,000; Giardia lamblia trophozoite viability; activity change, % at 7.66 µM, hits read low; in the data active = activity change below about -80%; inconclusive = between about -30% and that limit;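 note: parasites exposed to compound for two days anaerobically before the ATP read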
#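 ATP-content bioluminescence gauges trophozoite survival. Cells (100/well) receive compound and incubate anaerobically for 48 hrs at 37 deg C; detection reagent follows for 15-30 min at room temperature.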
# ELG1 DNA repair: ELG1-dependent DNA repair inhibition. Potency, µM (series often up to 46.1 µM), for the others: at the top dose activity change, negative = inhibition, usual class: inhibitors. AID 504467. hit rate 2.3% among 330,000. HEK293T ELG1-luciferase reporter, luminescence, 16 h; DNA damage induced by 5-fluorouridine; note: potency is the fitted concentration of half-maximal effect; nearly all actives have a fitted effect of over 55% in size
#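 In this reporter screen, reduction of luminescence relative to DMSO vehicle indicated activity. Compounds and 5-fluorouridine were added together to 2,000 cells per well, incubated for 16 hr at 37 °C, then developed with ONE-Glo.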
# Sfp inh: blocks B. subtilis Sfp PPTase activity | Q9F4F7 | Biochemical Sfp PPTase activity, qHTS | Potency, µM, inactives show largest response in the series, negative = inhibition, hits mostly inhibitors | hit rate 3.5% among 310,000 | AID 1490;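 note: the enzyme is Sfp with the accession as filed and its product quenches rhodamine fluorescence; potency is the fitted concentration of half-maximal effect; 0% = enzyme reaction without inhibitor and -100% = no enzyme wells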
#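 Fluorescence-quenching assay with 15 nM Sfp, 5 uM rhodamine-CoA and 12.5 uM BHQ-2-labelled ybbR peptide in pH 7.6 Hepes/MgCl2 buffer. Enzyme was pre-incubated with compound for 15 min at room temperature. Rate was taken from the 30-min fluorescence change (525/598 nm).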
# An asterisk follows results filed as active; ? = inconclusive; nt = not tested or not shown. Unless noted, calls come from the whole dose curve; as a rule, active = well fitted curve in the direction sought with a large enough effect; inconclusive = small, poorly fitted or top-dose-only effect, or another doubt; inactive = no such curve, though single readings can be large; an effect the other way counts as inactive or inconclusive. Unless noted, % is set by controls: 0 for no effect and ±100 for the full control effect.
SMILES,Coupling enz,Giardia killer,ELG1 DNA repair,Sfp inh
CC(C)C(C)(C#N)NC(=O)COC(=O)C1CCN(S(=O)(=O)c2ccc3c(c2)OCCO3)CC1 (configuration not stated),nt,-11,nt,nt
Cc1ccc(C(=O)N/C(=C\c2ccco2)C(=O)N2CCOCC2)cc1C,nt,-9,21µM*,-16%
COc1ccc(Cl)cc1NC(=S)N(Cc1ccc(C(=O)O)cc1)Cc1ccc(OC)c(OC)c1,11,-3,0%,40µM*
CC(=O)c1cc(NC(=O)c2ccccc2)c(=O)oc1C,3,9,?,?
Cc1cccc(OCc2nnc(SCC(=O)Nc3ccc(N4CCOCC4)cc3)o2)c1,0,2,-7%,17%
Cc1ccc(NC(=O)Cc2c[nH]c3ccccc23)cc1S(=O)(=O)N1CCCCCC1,-5,-13,21µM*,3%
COc1ccc([C@H]2CC(=O)C=C(c3cc(F)ccc3F)C2)cc1OC,nt,0,?,nt
Oc1ccc(C2CNCCc3c2cc(O)c(O)c3Cl)cc1 (configuration not stated),nt,14,-1%,40µM*
Cc1c(N2C(=O)/C(=C/c3ccccc3)SC2=S)c(=O)n(-c2ccccc2)n1C,3,-14,0%,-25%
O=C(Nc1nc(=O)c2ccccc2s1)c1ccccc1,0,-8,?,50µM*
CCc1ccc(S(=O)(=O)/N=C2/C=C(Sc3ncn[nH]3)C(=O)c3ccccc32)cc1,-58*,0,21µM*,3.5µM*
Cc1onc(-c2ccccc2)c1C(=O)OCC(=O)Nc1cccc(Cl)c1,nt,-12,13µM*,nt
CO[C@H]1OC[C@@]2(C)[C@@H]3C4=C(CN2C(=O)OC(C)(C)C)[C@H](C)[C@H](CO)[C@H](CO)[C@H]4CC[C@H]13,0,nt,nt,10%
CC(C)Cc1nnc(NC(=O)CCC(=O)NC2CCCC2)s1,nt,7,17%,11%
CN1CCN(C2=Cc3ccccc3Sc3cc(F)c(F)cc32)CC1,-19,-3,-7%,79µM*
CCOC(=O)C1=C(C)NC(=S)NC1c1ccco1 (configuration not stated),5,17,-4%,71µM*
Cc1cccc[n+]1CC(=O)/C=C1\N(C)c2ccccc2C1(C)C,1,8,-4%,-2%
O=S(=O)(c1ccc2nc(N3CCN(c4ccc(F)cc4)CC3)ccc2c1)N1CCCCC1,nt,-2,-4%,79µM*
CC1=C(C#N)c2nc(N)c(C#N)c(C)c2/C1=C\c1ccc(-c2ccccc2C(=O)O)o1,2,-20,8.2µM*,?
Cc1ccc(NC(=O)COC(=O)Cc2cccs2)cc1S(=O)(=O)N1CCOCC1,nt,17,11%,16%
CC(=O)c1c(C)oc2ccc(NS(=O)(=O)c3ccc(F)cc3C)cc12,-1,1,6.5µM*,18%
CCCCC(=O)Nc1nc(C)c(-c2csc(Nc3ccccc3OC)n2)s1,2,5,16µM*,-4%
COc1ccccc1CN1C(=O)CNC1=S,0,9,4%,7%
Cc1cc(-c2cccnc2)c(C#N)c(SCc2cccc(F)c2)n1,0,-4,?,79µM*
Cc1ccccc1Nc1nn2c(=O)c3ccccc3nc2s1,0,-17,?,11%
SMILES,Coupling enz,Giardia killer,ELG1 DNA repair,Sfp inh
O=C1CC(c2ccco2)CC2=C1C(c1ccccc1)n1nc(C(F)(F)F)nc1N2 (configuration not stated),-4,-2,?,10µM*
O=C(N/N=C/c1ccccn1)c1ccc(Br)o1,1,18,-8%,18µM*
C=CCOC(=O)C(C#N)c1nc2ccccc2nc1N1CCN(c2ccccc2OCC)CC1 (configuration not stated),0,-8,15µM*,1%
CC(C)CNC(=S)N(Cc1ccco1)Cc1cc2cc3c(cc2[nH]c1=O)OCCO3,1,25,10µM*,5%
CCN(CC)c1ccc(Nc2cc3n(c(=O)n2)CCc2cc(OC)c(OC)cc2-3)cc1,4,5,5.2µM*,-21%
C[C@H](CO)N1C[C@H](C)[C@@H](CN(C)S(=O)(=O)c2ccc(F)cc2)Oc2ccc(NC(=O)Cc3ccccc3)cc2C1=O,nt,5,-11%,nt
CCC(CC)c1nnc(NC(=O)c2ccc3c(c2)OCO3)s1,-1,-15,?,45µM*
CC(C)[C@H](NC(=O)c1ccccc1Cl)C(=O)Nc1nc(-c2ccccn2)cs1,-8,-18,?,?
Cc1cc(=O)[nH]c(N/N=C/C=C/c2ccccc2)n1,-1,4,2%,-12%
Cc1c(Cl)cnc(NC(=O)COC(=O)/C=C/c2ccco2)c1Cl,nt,-17,15%,nt
C[C@@]1(C(=O)O)NCCc2cc(O)c(O)cc21,-10,nt,nt,56µM*
COc1cc(C(=O)NCC(=O)N/N=C/c2ccccn2)cc(OC)c1OC,2,-20,7%,45µM*
CC(C)[C@@H](CC(=O)N[C@@H]1CCNC[C@H]1C(=O)N[C@H](CC(=O)N[C@@H](CCC(=O)O)CC(=O)O)Cc1ccccc1)NC(=O)C[C@H](Cc1ccccc1)NC(=O)[C@@H]1CNCC[C@H]1N,-3,nt,nt,-11%
CCc1cc(=O)oc2cc(C)cc(OCC(=O)NCCc3c[nH]c4ccccc34)c12,-3,-8,5.8µM*,11%
O=C(CSc1nnc(-c2cccnc2)n1Cc1ccco1)Nc1nc(-c2ccc(F)cc2)cs1,5,13,21µM*,-29%
Cc1cc(Cl)ccc1N=c1ssnc1Cl,-1,3,16µM*,7.1µM*
CCOC(=O)C1=C(C)N(c2ccccc2)C(=O)/C1=C\c1ccco1,1,-12,-26%,56µM*
O=C1C(=O)N(Cc2ccccc2)C(=O)N1CCN1C(=O)c2ccccc2C1=O,1,13,13%,5%
CC(=O)c1cccc(NCC(=O)N2CCN(S(=O)(=O)c3ccccc3)CC2)c1,nt,6,9%,nt
CN(C)c1ccc(/C=N/Nc2ccc(-n3ccnc3)nn2)cc1,-4,1,13%,45µM*
COc1ccc(-c2nc(CN3CCN(c4ccccc4OC)CC3)c(C)o2)cc1,-1,-20,?,0%
Cc1ccc(NC2=CC(=O)CC(c3ccco3)C2)c(N)c1 (configuration not stated),0,-13,3%,-3%
COCCn1c(=O)c(-c2ccc(Cl)cc2)nc2cnc(Oc3ccc(OC)cc3)nc21,-3,nt,nt,8%
Cc1cc(C)c2nc(NC(=O)C3CC(=O)N(Cc4ccco4)C3)sc2c1 (configuration not stated),-2,7,-15%,0%
CC(=O)C1=C(C)NC(SCC(=O)c2ccc(F)cc2)=C(C#N)C1CC(C)C (configuration not stated),-1,8,?,14µM*
COc1cccc(-c2nc(C(=O)NCCCN3CCOCC3)cc3c2[nH]c2ccccc23)c1,0,-6,?,-6%
CCCC(=O)NC(=S)Nc1ccc(NC(=O)c2cccs2)cc1,1,8,?,13%
C=CCNc1nc(NCC)nc(N2CCOCC2)n1,2,8,4%,10%
O=C(Nc1ncccc1O)c1cccc(S(=O)(=O)NCc2ccccc2)c1,nt,0,?,nt
COc1cc(-c2nn3c(Cc4ccccc4)nnc3s2)cc(OC)c1OC,5,3,-23%,?
